Screening results deposited in PubChem BioAssay by National Center for Advancing Translational Sciences (NCATS).
Sampled rows, rich in hits. Any-hit rate of the full collection: about 9.2%.
ELG1 genotoxic – genotoxicity induction in ELG1-luciferase HEK293T cells; Potency, µM (highest dose often 46 µM), inactives show at the highest dose activity change, positive = activation, hits mostly activators; hit rate 1.3% among 330,000; AID 504466; HEK293T ELG1-luciferase reporter, luminescence, 16 h; further: % of control where 0% means no effect; nearly all actives have a fitted effect of over 60% in size
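ELG1-luciferase HEK293T cells, 2,000/well; compound pinned in; 16 hr, 37 °C, 5% CO2; ONE-Glo, 30 min RT; luminescence on CCD imager.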
FLuc modulator – inhibits or activates purified firefly luciferase, miR-21 counter-screen; P08659; purified FLuc, Km substrates, luminescence inhibition; Potency, µM (top dose mostly 57.5 µM), inactives show top-dose activity change, negative = inhibition, usual class: inhibitors; hit rate 6.9% among 360,000; AID 588342;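 further: plate controls were vehicle for no effect and reference inhibitor for full effect; nearly all actives have a fitted effect of over 55% in size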
Target sequence (P08659 whole entry, looked up): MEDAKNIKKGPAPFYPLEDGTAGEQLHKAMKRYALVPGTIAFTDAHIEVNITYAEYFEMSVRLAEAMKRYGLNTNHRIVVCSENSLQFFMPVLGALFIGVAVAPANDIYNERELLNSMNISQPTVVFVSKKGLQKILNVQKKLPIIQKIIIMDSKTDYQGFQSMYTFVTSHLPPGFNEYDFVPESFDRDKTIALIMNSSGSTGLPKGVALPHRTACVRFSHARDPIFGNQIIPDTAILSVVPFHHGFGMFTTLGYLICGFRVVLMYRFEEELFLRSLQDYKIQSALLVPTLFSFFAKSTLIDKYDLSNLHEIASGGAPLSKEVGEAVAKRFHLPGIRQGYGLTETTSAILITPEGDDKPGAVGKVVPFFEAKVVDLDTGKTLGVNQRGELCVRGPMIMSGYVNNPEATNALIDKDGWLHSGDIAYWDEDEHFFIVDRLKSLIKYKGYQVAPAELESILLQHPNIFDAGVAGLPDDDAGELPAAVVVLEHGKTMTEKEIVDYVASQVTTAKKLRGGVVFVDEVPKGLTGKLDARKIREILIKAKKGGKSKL
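Purified P. pyralis luciferase (10nM final) with 10uM D-luciferin and 10uM ATP (Km levels) in 50mM Tris acetate pH 7.5, 10mM Mg acetate, 0.01% Tween-20, 0.05% BSA; qHTS 6-point titration, ~60 µM downward; luminescence read.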
Rab9 prom act – activators of Rab9 promoter | Huh7 Rab9 promoter-luciferase reporter, luminescence, 24 h | Potency, µM (top dose mostly 9.22 µM), for inactives: top-dose activation, negative = inhibition, usual class: activators | hit rate 2.8% among 320,000; further: % of control where 0% means no effect; nearly all actives have a fitted effect of over 60% in size
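Luminescence read-out: Huh7 cells stably expressing Rab9-luciferase, treated 24 h with compound at 37 °C, then lysed with luciferase reagent for 10 min at ambient before reading.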
ELG1 repair inh – inhibitors of ELG1-dependent DNA repair in HEK293T cells; HEK293T ELG1-luciferase reporter, luminescence, 16 h; DNA damage induced by 5-fluorouridine; hit rate 2.3% among 330,000; Potency, µM (top dose mostly 46.1 µM), for the others: at the highest dose activity change, negative = inhibition, actives largely listed as inhibitors; further: on the % scale 0 is the no-effect control and ±100 the full control effect; nearly all actives have a fitted effect of over 55% in size
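Quantitative HTS, concentration-response format. 2,000 cells/well co-treated with 5-fluorouridine and compound, 16 hr in 5% CO2 at 37 °C; ONE-Glo luminescence read after 30 min.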
NPC1 prom act – activators of NPC1 promoter; hit rate 2.4% among 320,000; Potency, µM (titrated, usually from 9.22 µM), for inactives: at the top dose activation, most hits filed as activators; Huh7 NPC1 promoter luciferase reporter, 24 h; further: % of control where 0% means no effect; nearly all actives have a fitted effect of over 60% in size
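NPC1 promoter–luciferase Huh7 cells; 24 h compound; luminescence.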
SMN2 splice enh – enhancers of SMN2 splice variant expression; HEK293 SMN2-luciferase splicing reporter, luminescence, 30-36 h; hit rate 2.8% among 210,000; Potency, µM (top dose mostly 46.1 µM), inactives show top-dose activity change, positive = activation, actives largely listed as activators; AID 1458; further: % of control where 0% means no effect; nearly all actives have a fitted effect of over 55% in size
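qHTS luciferase splicing reporter: luminescence rises when SMN2 exon 7 is included in transfected HEK293 cells. Compound exposure lasted 30-36 h at 37C, with 4.5 mM final sodium butyrate as control, followed by a ONE-Glo read.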
* marks the source's active call; other numbers are inactive results; ? = inconclusive; / = no result shown; [ ] = remark or other dose. The call rests on the fitted dose curve; in most records, active means well fitted curve in the direction sought with a large enough effect; inconclusive means small, poorly fitted or top-dose-only effect, or another doubt; inactive means no such curve, though single readings can be large; an effect the other way counts as inactive or inconclusive. Potency means the concentration at half of the fitted maximal effect.

SMILES	ELG1 genotoxic	FLuc modulator	Rab9 prom act	ELG1 repair inh	NPC1 prom act	SMN2 splice enh
C=CCN(C(=O)C1=NN(C2CCS(=O)(=O)C2)C(=O)CC1)c1nc(-c2ccc([N+](=O)[O-])cc2)cs1 (stereo not drawn)	12%	-18%	2.8µM*	?	4µM*	11µM*
O=C(COC(=O)c1ccccc1Br)Nc1ccc(F)cc1	?	19µM*	7%	?	-2%	11%
Nc1nc(NC(=O)c2ccccc2Cl)nn1-c1ccccc1	5%	-19%	22%	?	2%	/
COc1ccc(-c2cc(N)n(S(=O)(=O)c3c(F)c(F)c(F)c(F)c3F)n2)cc1OC	13%	?	-35%	23µM*	-23%	-87%
O=C(CSc1ncnc2sc3c(c12)CCCC3)N1CCC(c2noc3ccc(F)cc23)CC1	-5%	2%	-7%	-15%	-7%	-50%
Cc1ccc(/C=C/C(=O)OCC(=O)N(CC(C)C)c2c(N)n(Cc3ccccc3)c(=O)[nH]c2=O)o1	6%	2%	-6%	-3%	-3%	/
CCOC(=O)c1sc(NC(=O)Cc2ccc(F)cc2)nc1C	3%	?	2%	?	1%	-27%
OCCC1CN(Cc2cccn2-c2ncccn2)CCN1C1CCCC1 (stereo not drawn)	1%	4%	-6%	-14%	2%	/
COc1cccc(NC(=O)NC2CCN(CC(=O)Nc3ccccc3[N+](=O)[O-])CC2)c1	-16%	-5%	4%	21µM*	2%	/
CCOC(=O)c1c(-c2ccccc2)csc1NC(=O)c1cc(S(=O)(=O)N2CCOCC2)ccc1C	-5%	-1%	0%	10µM*	-5%	-8%
O=[N+]([O-])c1cccnc1NCCNc1ncc(C(F)(F)F)cc1Cl	?	11µM*	2.2µM*	?	3.5µM*	13µM*
O=C(NCCCn1ccnc1)c1cc(-c2cccnc2)nc2ccc(Br)cc12	-8%	?	4%	-8%	-5%	7%
O=C(Cc1ccc(Br)cc1)N1CCCCCC1	21µM*	?	19%	?	?	10µM*
COc1ccc2nc(NC(=O)c3ccco3)sc2c1	0.58µM*	0.54µM*	0.11µM*	?	0.32µM*	/
O=C(Nc1ccccc1NC(=O)c1ccc(F)cc1)c1ccc(F)cc1	-2%	-1%	-3%	-8%	-4%	/
CC(C)Oc1ccc(C(=O)NNC(=O)c2ccccc2C(=O)O)cc1	0%	21µM*	12%	15%	-1%	3%
O=C(NNC1=Nc2ccccc2SC1)c1ccccc1F	-5%	?	-14%	5.8µM*	-6%	/
Cc1ccc(Cn2nc(-c3ccccc3)nc2-c2ccccc2)cc1	?	15µM*	3.5µM*	?	?	?
CCCn1c(C)cc(C(=O)COC(=O)c2nccnc2N)c1C	?	3.4µM*	0.45µM*	?	1.1µM*	10µM*
COc1cc(Cl)c(C)cc1NC(=O)CC1Oc2ccccc2NC1=O (stereo not drawn)	/	-7%	/	/	/	-1%
Cc1cc(N2CCOCC2)ccc1/C=C1\SC(=O)N(C(C)C)C1=O	?	3.8µM*	1.4µM*	?	1.4µM*	20%
O=C(Nc1ccc(N2CCOCC2)cc1)c1cc(-c2ccncc2)nc2ccccc12	-8%	-10%	-3%	?	-4%	/
COc1cc2cnc(-c3ccccc3)c(-c3ccc(C#N)cc3)c2cc1OC	-7%	3%	0%	23µM*	1%	/
COc1cc(/C=N/NC(=O)C23CC4CC(CC(C4)C2)C3)cc(Br)c1O	2%	13µM*	3%	1%	-1%	6%
O=C(O)c1cccc(-c2ccc(/C=N/Nc3nn[nH]n3)o2)c1	3%	?	23%	?	10%	19%
SMILES	ELG1 genotoxic	FLuc modulator	Rab9 prom act	ELG1 repair inh	NPC1 prom act	SMN2 splice enh
COc1ccc(N(C)S(=O)(=O)c2cccc(C(=O)Nc3nc(C)cs3)c2)cc1	-2%	-1%	-4%	?	-5%	/
Cc1ccc2nc(NC(=O)c3ccc(Br)o3)sc2c1	?	1.3µM*	1.1µM*	?	1.4µM*	/
COc1ccc2c(Cl)c(C(=O)NCCc3ccc(S(N)(=O)=O)cc3)sc2c1	2%	1%	8%	-15%	-6%	/
Cc1cc(C)c2nc(-c3cccc(Cl)c3)c(C)c(C(=O)N3CCOCC3)c2c1	1%	-4%	-2%	-21%	-1%	/
CCOCCCn1c(=N)c(C(=O)NC(C)c2ccccc2)cc2c(=O)n3cccc(C)c3nc21 (stereo not drawn)	/	-7%	/	/	/	-15%
COc1ccc(/C=N/Nc2cc(C)nc3ccc(OC)cc23)c(OC)c1	18%	21µM*	3%	?	-2%	/
Cc1cccc(OCC(=O)NNc2c3ccccc3nc3ccccc23)c1	0%	?	-22%	15µM*	-29%	-59%
O=C(NC(=S)Nc1ccc(S(=O)(=O)N2CCCC2)cc1)c1cccs1	5%	-11%	-4%	?	6%	20%
CSCCC(NC(=O)c1cccc(S(=O)(=O)N2CCOCC2)c1)C(=O)Nc1cccc(C)c1 (stereo not drawn)	2%	0%	-12%	-1%	-4%	-1%
CN(C)c1ccc(C2=NOC(CN3C(=O)c4ccccc4S3(=O)=O)C2)cc1 (stereo not drawn)	?	3µM*	0.63µM*	?	3.2µM*	13µM*
COc1cc(Cl)ccc1OCc1cc(C(=O)N2CCC(N(C)C)C2)no1 (stereo not drawn)	4%	-17%	-3%	15%	1%	/
CS(=O)(=O)N1CCN(C(=O)c2cc(-c3ccccc3)nc3ccccc23)CC1	-1%	?	-1%	-4%	1%	-1%
Cc1occc1C(=O)N/N=C/C=C/c1ccccc1[N+](=O)[O-]	6%	?	-2%	3%	2%	-11%
O=S(=O)(N/N=C/c1ccccc1OCc1ccc(Cl)cc1)c1ccccc1	15%	?	1%	?	1%	6%
Cc1cc(O)c(C)c(O)c1/C=N/NC(=O)c1cccnc1	8%	1%	-41%	?	-39%	/
CCOc1cccc2cc(-c3cn4c(n3)sc3ccccc34)c(=O)oc12	/	0.48µM*	/	/	/	/
COc1ccc(NC(=O)C2(S(=O)(=O)c3ccc(C)cc3)CC2)c(OC)c1	/	-4%	/	/	/	-12%
Cc1ccnc(NC(=S)NC(=O)/C=C/c2ccco2)c1	9.2µM*	7.6µM*	?	?	?	?
O=C(NCC1CCCN1S(=O)(=O)c1cccs1)c1ccccc1F (stereo not drawn)	-1%	-1%	-3%	4%	-2%	/
Cc1nc(N2CCOCC2)c2c(C(=O)N(C)c3ccccc3)c(C)oc2n1	/	1%	/	/	/	/
NC(=O)COC(=O)c1c2c(nc3ccccc13)CCCC2	-10%	-4%	6%	-1%	-6%	2%
COCCn1c(=O)[nH]c2cc(C(=O)Nc3cc(OC)c(OC)c(OC)c3)ccc2c1=O	-25%	0%	3%	?	-3%	/
CCSc1ncccc1-c1nc2ccccc2[nH]1	?	?	29%	?	?	?
CN(C(=O)C1CCOC1)c1nnc(-c2ccncc2)s1 (stereo not drawn)	-9%	-4%	-7%	-10%	-1%	?
O=C(c1ccc2oc(CCc3ccccc3)nc2c1)N1CCC(O)CC1	?	11µM*	1µM*	?	1.3µM*	/
